Active and inactive are the calls of the source. How the source made its calls: active means hit-call score of the fitted dose curve at least 0.9, where 1 is the maximum; inactive means score below 0.9.
Assays:
Conditions in all cases: mRNA level, 48 h; actives raise or lower the signal
CYP2C9 (gene 1559) = assay: LTEA_HepaRG_CYP2C9: Life Technologies and Expression Analysis (LTEA) Assay for CYP2C9 using HepaRG (AID 2283484)
Procedure, shortened: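 Cells plated 48 h, switched to serum-free induction medium, then treated in duplicate for 48 h at eight concentrations (max 100 uM, 0.5% DMSO). RNA then analysed by qRT-PCR for CYP2C9; curves fitted in both directions relative to DMSO.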

CYP2E1 (gene 1571) = assay: LTEA_HepaRG_CYP2E1: Life Technologies and Expression Analysis (LTEA) Assay for CYP2E1 using HepaRG (AID 2283485)
Procedure, shortened: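 HepaRG cells in serum-free induction medium exposed 48 h to test chemicals, 8 half-log concentrations up to 100 uM in 0.5% DMSO, duplicate. CYP2E1 mRNA by qRT-PCR, normalized to ACTB, GAPDH, POLR2A; bidirectional fit versus DMSO.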

CYP4A11 (gene 1579) = assay: LTEA_HepaRG_CYP4A11: Life Technologies and Expression Analysis (LTEA) Assay for CYP4A11 using HepaRG (AID 2283486)
Procedure, shortened: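 Differentiated HepaRG cells, 48 h after plating, exposed in duplicate for 48 h to 8 half-log concentrations up to 100 uM in 0.5% DMSO in serum-free induction medium. CYP4A11 mRNA measured by TaqMan qRT-PCR, normalized to ACTB, GAPDH and POLR2A.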

[1] = read-out: Cytochrome P450 3A4 (Homo sapiens) (UniProt P08684); assay: LTEA_HepaRG_CYP3A4: Life Technologies and Expression Analysis (LTEA) Assay for CYP3A4 using HepaRG (AID 2283487)
Procedure, shortened: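 In a human hepatic line (HepaRG), duplicate wells were treated 48 h with up to 100 uM chemical in half-log dilutions. Endpoint: CYP3A4 mRNA induction or loss relative to 0.5% DMSO vehicle, by qRT-PCR.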

[2] = read-out: DNA damage-inducible transcript 3 (DDIT3), DDIT3 (gene 1649); assay: LTEA_HepaRG_DDIT3: Life Technologies and Expression Analysis (LTEA) Assay for DNA damage-inducible transcript 3 (DDIT3) using HepaRG (AID 2283488)
Procedure, shortened: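 Differentiated human HepaRG cells in serum-free induction medium were exposed in duplicate for 48 h to 8 concentrations (top 100 uM, half-log steps, 0.5% DMSO). DDIT3 mRNA measured by TaqMan qRT-PCR, normalized to ACTB/GAPDH/POLR2A; bidirectional fit versus DMSO.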

[3] = read-out: Pro-epidermal growth factor (Homo sapiens) (UniProt P01133); assay: LTEA_HepaRG_EGF: Life Technologies and Expression Analysis (LTEA) Assay for Epidermal growth factor (EGF) using HepaRG (AID 2283489)
Procedure, shortened: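 HepaRG cells (~100,000/well, 48 h pre-culture) exposed in duplicate for 48 h in serum-free induction medium to 8 half-log concentrations up to 100 uM in 0.5% DMSO. EGF mRNA by qRT-PCR, normalized to ACTB/GAPDH/POLR2A; bidirectional fit versus DMSO.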

[4] = read-out: Early growth response protein 1 (EGR1) transcription factor, EGR1 (gene 1958); assay: LTEA_HepaRG_EGR1: Life Technologies and Expression Analysis (LTEA) Assay for Early growth response protein 1 (EGR1) transcription factor using HepaRG (AID 2283490)
Procedure, shortened: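 Read-out is EGR1 mRNA level by qRT-PCR, normalized to three housekeeping genes and analysed for gain or loss of signal against 0.5% DMSO. Source cells: human HepaRG, treated 48 h at up to 100 uM in half-log dilutions.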

[5] = read-out: Ezrin (EZR), EZR (gene 7430); assay: LTEA_HepaRG_EZR: Life Technologies and Expression Analysis (LTEA) Assay for Ezrin (EZR) using HepaRG (AID 2283491)
Procedure, shortened: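 Gain or loss of EZR mRNA is scored relative to 0.5% DMSO in human HepaRG cultures treated 48 h with test chemicals in duplicate, eight half-log concentrations from 100 uM.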

[6] = read-out: Cytochrome P450 3A7 (Homo sapiens) (UniProt P24462); assay: LTEA_HepaRG_CYP3A7: Life Technologies and Expression Analysis (LTEA) Assay for CYP3A7 using HepaRG (AID 2283492)
Procedure, shortened: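 Differentiated HepaRG cells in serum-free induction medium exposed 48 h in duplicate to 8-point half-log series from 100 uM top in 0.5% DMSO. CYP3A7 mRNA by qRT-PCR, normalized to ACTB/GAPDH/POLR2A, bidirectional fit versus DMSO.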

CYP3A5 (gene 1577) = assay: LTEA_HepaRG_CYP3A5: Life Technologies and Expression Analysis (LTEA) Assay for CYP3A5 using HepaRG (AID 2283493)
Procedure, shortened: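 Differentiated HepaRG cells in serum-free induction medium were dosed 48 h with test chemicals (8-point half-log series, top 100 uM, 0.5% DMSO, duplicate). CYP3A5 mRNA measured by qRT-PCR, normalized to ACTB, GAPDH, POLR2A; bidirectional fit versus DMSO.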

[7] = read-out: Fatty Acid-Binding Protein 1 (FABP1), FABP1 (gene 2168); assay: LTEA_HepaRG_FABP1: Life Technologies and Expression Analysis (LTEA) Assay for Fatty Acid-Binding Protein 1 (FABP1) using HepaRG (AID 2283494)
Procedure, shortened: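 HepaRG, 48 h post-plating switched to serum-free induction medium, then dosed 48 h (duplicate, 8 pts, ≤100 uM, 0.5% DMSO). RNA → Fluidigm TaqMan qRT-PCR, FABP1 normed to ACTB/GAPDH/POLR2A. Bidirectional curve fit vs DMSO.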

[8] = read-out: Cytochrome P450 4A22 (Homo sapiens) (UniProt Q5TCH4); assay: LTEA_HepaRG_CYP4A22: Life Technologies and Expression Analysis (LTEA) Assay for Cytochrome P450 4A22 (CYP4A22) using HepaRG (AID 2283495)
Procedure, shortened: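 Differentiated HepaRG cells in serum-free induction medium exposed 48 h in duplicate to eight half-log concentrations up to 100 uM in 0.5% DMSO. CYP4A22 mRNA quantified by TaqMan qRT-PCR, normalized to ACTB, GAPDH and POLR2A; bidirectional fit versus DMSO.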

[9] = read-out: Cytochrome P450 7A1 (Homo sapiens) (UniProt P22680); assay: LTEA_HepaRG_CYP7A1: Life Technologies and Expression Analysis (LTEA) Assay for Cytochrome P450 7A1 (CYP7A1) using HepaRG (AID 2283496)
Procedure, shortened: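 Gene expression endpoint in human HepaRG liver cells treated for 48 h with test chemicals (up to 100 uM, 0.5% DMSO). Values come from bidirectional concentration-response fitting versus DMSO.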

[10] = read-out: Glutathione S-Transferase (GSTA2), GSTA2 (gene 2939); assay: LTEA_HepaRG_GSTA2: Life Technologies and Expression Analysis (LTEA) Assay for Glutathione S-Transferase (GSTA2) using HepaRG (AID 2283497)
Procedure, shortened: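 HepaRG, 48 h dosing, 8-pt half-log CRC from 100 uM, 0.5% DMSO vehicle, n=2; RNA → Fluidigm TaqMan qRT-PCR; GSTA2 vs ACTB/GAPDH/POLR2A; gain/loss fit vs DMSO.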

[11] = read-out: Glutamate-cysteine ligase catalytic (GCLC), GCLC (gene 2729); assay: LTEA_HepaRG_GCLC: Life Technologies and Expression Analysis (LTEA) Assay for Glutamate-cysteine ligase catalytic (GCLC) using HepaRG (AID 2283498)
Procedure, shortened: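 Read-out is GCLC transcript level by Fluidigm-based TaqMan qRT-PCR, normalized to three housekeeping genes and fitted in both directions relative to 0.5% DMSO. Human HepaRG cells received chemicals for 48 h, up to 100 uM.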

[12] = read-out: growth arrest and DNA damage 45 (GADD45G), GADD45G (gene 10912); assay: LTEA_HepaRG_GADD45G: Life Technologies and Expression Analysis (LTEA) Assay for growth arrest and DNA damage 45 (GADD45G) using HepaRG (AID 2283499)
Procedure, shortened: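 Differentiated human HepaRG cells, 48 h post-plating, exposed 48 h in serum-free induction medium to 8 half-log concentrations (top 100 uM, 0.5% DMSO) in duplicate. GADD45G mRNA measured by Fluidigm TaqMan qRT-PCR, normalized to ACTB, GAPDH, POLR2A; bidirectional fit versus DMSO.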

[13] = read-out: Glutamate-cysteine ligase regulatory (GCLM), GCLM (gene 2730); assay: LTEA_HepaRG_GCLM: Life Technologies and Expression Analysis (LTEA) Assay for Glutamate-cysteine ligase regulatory (GCLM) using HepaRG (AID 2283500)
Procedure, shortened: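 Differentiated human HepaRG cells exposed 48 h in serum-free induction medium to 8-point half-log concentrations (top 100 uM, 0.5% DMSO), in duplicate. GCLM mRNA quantified by qRT-PCR, normalized to ACTB, GAPDH, POLR2A; bidirectional fitting versus DMSO.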

[14] = read-out: Glutathione S-transferase M3 (GSTM3), GSTM3 (gene 2947); assay: LTEA_HepaRG_GSTM3: Life Technologies and Expression Analysis (LTEA) Assay for Glutathione S-transferase M3 (GSTM3) using HepaRG (AID 2283501)
Procedure, shortened: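 Differentiated human HepaRG cells were exposed in duplicate for 48 h in serum-free induction medium, 8 points from 100 uM top in half-log steps, 0.5% DMSO. GSTM3 mRNA was measured by TaqMan qRT-PCR, normalized to ACTB, GAPDH and POLR2A; bidirectional fit versus DMSO.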

[15] = read-out: Heat shock 70 kDa protein 1 (HSPA1A), gene 3303; assay: LTEA_HepaRG_HSPA1A: Life Technologies and Expression Analysis (LTEA) Assay for Heat shock 70 kDa protein 1 (HSPA1A) using HepaRG (AID 2283502)
Procedure, shortened: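 Differentiated human HepaRG cells in serum-free induction medium were exposed in duplicate for 48 h to eight concentrations (top 100 uM, half-log steps, 0.5% DMSO). HSPA1A mRNA was quantified by qRT-PCR, normalized to ACTB, GAPDH and POLR2A, and fitted bidirectionally against DMSO.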

[16] = read-out: Hypoxia-inducible factor 1-alpha (Homo sapiens) (UniProt Q16665); assay: LTEA_HepaRG_HIF1A: Life Technologies and Expression Analysis (LTEA) Assay for Hypoxia-inducible factor 1 (HIF1A) Trancription factor using HepaRG (AID 2283503);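 further: HIF1A transcript by TaqMan qRT-PCR normalized to ACTB GAPDH and POLR2A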
Procedure, shortened: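 HepaRG, 48 h exposure, 8-pt half-log series from 100 uM, 0.5% DMSO vehicle, duplicates. Readout: HIF1A transcript by qRT-PCR (Fluidigm array), housekeeping-normalised. Bidirectional curve fit vs DMSO baseline.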

Measured: AC50

Chain of Hypoxia-inducible factor 1-alpha (Homo sapiens) (Q16665 whole entry, looked up): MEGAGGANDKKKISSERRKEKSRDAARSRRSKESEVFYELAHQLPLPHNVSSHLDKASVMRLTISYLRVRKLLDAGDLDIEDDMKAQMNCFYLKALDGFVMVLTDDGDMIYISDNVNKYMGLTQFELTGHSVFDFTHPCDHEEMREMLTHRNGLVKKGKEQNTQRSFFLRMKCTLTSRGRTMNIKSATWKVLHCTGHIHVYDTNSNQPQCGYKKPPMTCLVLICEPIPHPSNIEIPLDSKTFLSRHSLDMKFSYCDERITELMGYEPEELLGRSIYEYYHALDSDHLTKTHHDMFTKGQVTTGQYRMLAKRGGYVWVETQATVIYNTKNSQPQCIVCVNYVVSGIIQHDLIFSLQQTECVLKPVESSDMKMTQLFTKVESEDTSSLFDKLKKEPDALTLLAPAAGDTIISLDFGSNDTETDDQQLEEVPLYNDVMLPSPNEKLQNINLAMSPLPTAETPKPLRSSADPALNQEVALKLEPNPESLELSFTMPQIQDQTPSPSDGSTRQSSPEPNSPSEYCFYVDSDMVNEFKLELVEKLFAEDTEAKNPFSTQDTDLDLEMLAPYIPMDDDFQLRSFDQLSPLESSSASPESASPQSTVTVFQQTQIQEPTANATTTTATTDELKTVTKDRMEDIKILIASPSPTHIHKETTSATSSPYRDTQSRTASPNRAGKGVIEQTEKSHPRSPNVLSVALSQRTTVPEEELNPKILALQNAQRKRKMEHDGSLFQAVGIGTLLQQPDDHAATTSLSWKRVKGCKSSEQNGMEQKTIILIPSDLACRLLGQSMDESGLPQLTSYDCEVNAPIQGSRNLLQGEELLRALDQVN
Chain of Cytochrome P450 3A4 (Homo sapiens) (P08684 whole entry, looked up): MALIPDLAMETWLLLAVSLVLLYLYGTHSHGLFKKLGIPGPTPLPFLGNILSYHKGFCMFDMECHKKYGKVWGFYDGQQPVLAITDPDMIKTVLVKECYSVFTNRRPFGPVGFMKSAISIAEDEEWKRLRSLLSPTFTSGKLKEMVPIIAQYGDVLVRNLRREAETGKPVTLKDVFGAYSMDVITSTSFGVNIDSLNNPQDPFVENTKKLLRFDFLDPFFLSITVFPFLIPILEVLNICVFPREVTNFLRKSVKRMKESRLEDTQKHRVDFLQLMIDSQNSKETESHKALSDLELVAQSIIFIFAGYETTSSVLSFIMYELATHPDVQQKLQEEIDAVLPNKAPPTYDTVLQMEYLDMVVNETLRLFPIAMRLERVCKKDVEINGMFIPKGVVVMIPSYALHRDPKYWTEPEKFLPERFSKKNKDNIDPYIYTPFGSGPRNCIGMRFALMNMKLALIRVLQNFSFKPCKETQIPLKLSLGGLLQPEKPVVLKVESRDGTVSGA
Chain of Cytochrome P450 3A7 (Homo sapiens) (P24462 whole entry, looked up): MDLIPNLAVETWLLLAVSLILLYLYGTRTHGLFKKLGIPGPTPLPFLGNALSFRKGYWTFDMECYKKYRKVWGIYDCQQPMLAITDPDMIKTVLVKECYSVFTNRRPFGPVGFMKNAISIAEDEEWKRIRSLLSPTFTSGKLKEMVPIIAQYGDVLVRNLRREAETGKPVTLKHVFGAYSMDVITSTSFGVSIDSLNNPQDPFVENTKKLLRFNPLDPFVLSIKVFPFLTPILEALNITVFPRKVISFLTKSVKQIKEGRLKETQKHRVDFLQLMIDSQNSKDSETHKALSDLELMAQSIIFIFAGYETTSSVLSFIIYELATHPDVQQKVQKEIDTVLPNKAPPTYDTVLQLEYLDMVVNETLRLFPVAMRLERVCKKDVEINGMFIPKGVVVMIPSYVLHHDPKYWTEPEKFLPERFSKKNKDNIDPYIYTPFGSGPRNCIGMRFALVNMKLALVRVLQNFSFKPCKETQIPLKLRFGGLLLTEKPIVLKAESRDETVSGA

CC(C)(O)c1ccc(CNC(=O)c2cccnc2Oc2ccc3nonc3c2)cc1
active: CYP2E1 (gene 1571) 34.2 µM | [1] 8.42 µM | [6] 6.62 µM
inactive: all other assays above

Cc1c2ccccc2c(C)c2c1ccc1ccccc12
inactive: [5] | [11] | [12] | [14]
active: CYP2C9 (gene 1559) 37.2 µM | CYP2E1 (gene 1571) 18.8 µM | CYP4A11 (gene 1579) 33.2 µM | [1] 78.8 µM | [2] 33.9 µM | [3] 19.9 µM | [6] 30.3 µM | CYP3A5 (gene 1577) 11.9 µM | [7] 50 µM | [8] 51.9 µM | [10] 39.4 µM | [13] 50 µM | [16] 90.9 µM

CC(C)(C)c1cc(/C=C2\SC(N)=NC2=O)cc(C(C)(C)C)c1O
active: CYP2C9 (gene 1559) 12.2 µM | CYP2E1 (gene 1571) 83.2 µM | CYP4A11 (gene 1579) 29.1 µM | [2] 22.8 µM | [4] 50 µM | [6] 27.6 µM | CYP3A5 (gene 1577) 93.5 µM | [7] 14.8 µM | [10] 91.4 µM | [11] 14.5 µM | [12] 21.5 µM | [16] 68.8 µM
inactive: [3] | [5] | [8] | [13] | [14] | [15]

OC12N=C(c3ccccc3)SC1Cc1cc(Cl)ccc12 (centres undefined)
inactive: [3] | [5] | [11] | [14] | [15] | [16]
active: CYP2C9 (gene 1559) 37.7 µM | CYP2E1 (gene 1571) 16 µM | CYP4A11 (gene 1579) 49 µM | [1] 81.3 µM | [2] 2.33 µM | [6] 59 µM | CYP3A5 (gene 1577) 8.12 µM | [7] 34.4 µM | [8] 63.2 µM | [10] 30 µM | [12] 2.05 µM | [13] 25.1 µM

CCCCCCCC[Si](OCC)(OCC)OCC
not listed: [9]
inactive: all other assays above

CCCCOC(=O)c1ccc(O)cc1
not listed: [4] | [9] | [16]
inactive: all other assays above
